Bioassay records as filed in PubChem BioAssay.
Sfp PPTase inh = qHTS Assay for Inhibitors of Bacillus subtilis Sfp phosphopantetheinyl transferase (PPTase) | 4'-phosphopantetheinyl transferase ffp (Bacillus subtilis), Q9F4F7 | Biochemical Sfp PPTase activity, qHTS | Potency, µM, for inactives: largest response in the series, negative = inhibition, usual class: inhibitors | 310,000 compounds, 3.5% hits | AID 1490, 2009;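 also: the enzyme is Sfp with the accession as filed and its product quenches rhodamine fluorescence; potency is read from the fitted curve at half-maximal effect; 0% = enzyme reaction without inhibitor and -100% = no enzyme wells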
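Step 1, compound plus 15 nM Sfp-PPTase, 15 min, room temperature. Step 2, add rhodamine-CoA (5 uM) and BHQ-2-YbbR (12.5 uM). Step 3, read 525/598 nm fluorescence at 0 and 30 min.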
Tau fluor counter = Counterscreen qHTS for Inhibitors of Tau Fibril Formation, Fluorescence Polarization; tau K18 P301L Alexa594 fluorescence, heparin fibrillization; Potency, µM (series often up to 57.7 µM), for the others: at the highest dose activity change, negative = decrease; 280,000 compounds, 0.93% hits; AID 1463, 2008; also: potency is read from the fitted curve at half-maximal effect; nearly all actives have a fitted effect of over 55% in size
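Human tau K18 P301L (15 uM unlabeled, 0.24 uM Alexa 594-labeled) in 100 mM sodium acetate pH 7 with 20 uM heparin, 6 hr at 37 C. ThT 30 uM added, 1 hr ambient; Alexa 594 FP and total fluorescence read at 555/632 nm.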
Coupling enz = qHTS Assay for Inhibitors of Fructose-1,6-bisphosphate Aldolase from Giardia Lamblia: Coupling assay counterscreen | coupling enzyme system counterscreen, AmpLite Red fluorescence | activity change, negative = inhibition, % at 58.2 µM, hits read low | 290,000 compounds, 0.67% hits | AID 2472, 2010; in the data active = activity change below about -30%
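First, compound is pin-transferred into glyceraldehyde-3-phosphate coupling-enzyme reagent at 57.5 uM final and held 10 min at RT. Next, substrate, coupling system and AmpLite Red are added. After 20 min RT, fluorescence (525/598 nm) is read.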
G9a block = qHTS Assay for Inhibitors of Histone Lysine Methyltransferase G9a. 350,000 compounds, 8.8% hits. Potency, µM (titrated, usually from 102 µM), without a hit: top-dose activity, negative = inhibition, actives largely listed as inhibitors. Histone-lysine N-methyltransferase EHMT2 (Homo sapiens), Q96KQ7. G9a H3K9 monomethylation, AlphaScreen, 2 h; also: potency is read from the fitted curve at half-maximal effect; nearly all actives have a fitted effect of over 75% in size
Target sequence (Q96KQ7 913-1193 limits assumed): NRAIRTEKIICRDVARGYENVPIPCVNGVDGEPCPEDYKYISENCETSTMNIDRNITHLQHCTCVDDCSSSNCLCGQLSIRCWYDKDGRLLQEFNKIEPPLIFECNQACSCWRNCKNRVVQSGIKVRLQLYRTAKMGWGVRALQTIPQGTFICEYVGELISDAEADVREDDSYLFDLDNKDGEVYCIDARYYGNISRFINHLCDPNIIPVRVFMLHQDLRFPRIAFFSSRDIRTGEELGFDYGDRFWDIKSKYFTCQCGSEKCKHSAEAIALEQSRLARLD
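Compounds were preincubated with 20 nM G9a for 15 min, after which biotinylated H3K9 peptide (500 nM) and SAM (20 uM) started a 2 h room-temperature reaction. Monomethylated product was quantified by antibody-based AlphaScreen chemiluminescence.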
Tau fibril FP = qHTS for Inhibitors of Tau Fibril Formation, Fluorescence Polarization | AID 1468, 2008 | K18 P301L tau heparin fibrillization, Alexa594 FP, 6 h | 280,000 compounds, 0.39% hits | Potency, µM (highest dose often 57.7 µM), inactives show at the top dose activity, negative = inhibition, actives largely listed as inhibitors | Microtubule-associated protein tau (Homo sapiens), P10636; also: potency is read from the fitted curve at half-maximal effect; nearly all actives have a fitted effect of over 55% in size
Target sequence (P10636 561-689 P618L limits assumed): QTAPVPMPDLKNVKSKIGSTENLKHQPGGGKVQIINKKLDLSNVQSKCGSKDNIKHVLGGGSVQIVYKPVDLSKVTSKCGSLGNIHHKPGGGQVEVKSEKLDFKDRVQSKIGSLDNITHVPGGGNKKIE
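FP of Alexa 594-tau after heparin (20 uM) induction. Substrate: human K18 P301L, 15 uM unlabeled, 0.24 uM labeled. Buffer 100 mM sodium acetate pH 7. 6 hr, 37 C.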
Tau ThT inhib = qHTS for Inhibitors of Tau Fibril Formation, Thioflavin T Binding | Potency, µM (series often up to 57.4 µM), for the others: at the highest dose activity, negative = inhibition, actives largely listed as inhibitors | 270,000 compounds, 2.1% hits | recombinant tau K18 P301L (four-repeat tau fragment), heparin-induced fibrillization, ThT fluorescence | AID 1460, 2008; also: potency is read from the fitted curve at half-maximal effect; nearly all actives have a fitted effect of over 55% in size
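Tau K18 P301L fragment (15 uM unlabeled plus 0.24 uM Alexa 594-labeled) in 100 mM sodium acetate pH 7 with compound, fibrillization induced by 20 uM heparin for 6 hr at 37 C. Thioflavin T (30 uM) added, fluorescence read after 1 hr (ex 450, em 510 nm).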
* = called active by the depositor; ? = inconclusive; / = no result given; [ ] = another dose, or the depositor's remark. A selection: hits, their analogues and other compounds. The true share with any hit is near 11%. Unless noted, calls follow the shape of the dose curve; as a rule, active = well fitted curve in the direction sought with a large enough effect; inconclusive = small, poorly fitted or top-dose-only effect, or another doubt; inactive = no such curve, though single readings can be large; an effect the other way counts as inactive or inconclusive. Unless noted, % is scaled to controls: 0 for no effect and ±100 for the full control effect.

SMILES | Sfp PPTase inh | Tau fluor counter | Coupling enz | G9a block | Tau fibril FP | Tau ThT inhib
CC1c2ccccc2SC(CCCN(C)C)c2ccccc21 (centres undefined) | 44.7µM* | 14.2% | -9.6 | 56.2µM* | 8.0% | 10.1%
CCOC(=O)C(C)n1cnc2c(nnn2-c2ccccc2)c1=O (centres undefined) | 9.6% | / | 0.3 | 14.6% | / | /
CC(C)CN1CC[C@@]2(CCCN(C(=O)c3ccco3)C2)C1 | 13.8% | / | 1.9 | 2.5%[12.7 µM] | / | /
O=C(CC(C(=O)N1CCc2ccccc21)n1ccnc1)NCc1cccnc1 (centres undefined) | 0.0% | -15.4% | -1.1 | ? | -5.2% | -8.4%
O=[N+]([O-])c1ccc(Nc2ccc3ccccc3c2)nc1 | -2.9% | ? | -0.5 | 12.1%[59 µM] | -8.9% | 1.26µM*
COc1cccc(-n2cc(-c3ccc(F)cc3)[nH]c2=S)c1 | ? | / | 0.3 | ? | / | /
Nc1ccccc1Nc1cccc(C(F)(F)F)c1 | 7.4% | ? | -3.3 | 6.31µM* | 14.0% | -6.1%
CC(=O)N1c2ccc(S(=O)(=O)N3CCCC3)cc2CC1C(=O)NCc1ccc(OC(C)C)cc1 (centres undefined) | 5.3% | / | / | 4.9% | / | /
Cc1ccc2c(c1)N(C(=O)N1CCC(C(=O)NC3CCCCCC3)CC1)CCO2 | / | ? | / | -5.5%[59 µM] | 5.7% | -9.6%
O=C(c1ccc(=O)oc1)N1CCOCC1 | 6.3% | -5.2% | 4.2 | 22.4µM* | 2.9% | -7.6%
COc1ccccc1N1CCN(c2ncnc3c2c(-c2ccccc2)cn3-c2cccc(C)c2)CC1 | / | -7.3% | / | -7.7%[59 µM] | 6.3% | -10.5%
Cc1ccc(C)c(N2CCN(c3nc4ccccc4c(=O)n3-c3ccc(Cl)cc3)CC2)c1 | / | -1.5% | / | -29.6%[59 µM] | -11.3% | -5.9%
CCOC(=O)c1[nH]cnc1C(=O)Nc1ccccc1 | 10.2% | -1.7% | -1.0 | 35.5µM* | 5.9% | -0.6%
CCCCN(C(=O)CSCC(=O)Nc1cccc(C)c1)c1c(N)n(CCCC)c(=O)[nH]c1=O | / | / | / | 20µM* | / | /
c1ccc(-c2nccc(-c3ccco3)n2)nc1 | 6.6% | 2.6% | -0.6 | ? | -4.6% | -9.2%
O=C(O)C1OC(Oc2c(-c3ccc(O)c(O)c3)oc3cc(O)cc(O)c3c2=O)C(O)C(O)C1O (centres undefined) | -9.7% | -14.1% | -0.1 | 31.6µM* | -2.9% | ?
CC1CCN(S(=O)(=O)c2ccc3c(c2)c(=O)c(C(=O)NCc2ccc(Cl)cc2)cn3C)CC1 | / | -26.4% | / | -35.3%[59 µM] | -13.5% | 16.6%
O=C(/C=C/c1cccs1)Nc1ccc(N2CCOCC2)c(S(=O)(=O)Nc2cc(Cl)ccc2Cl)c1 | 16.1% | ? | 0.0 | 56.2µM* | ? | 4.8%
NC(=O)CN1C(=O)/C(=c2\sc3nc(=O)c(Cc4ccccc4)nn3c2=O)c2ccccc21 | 11.2µM* | -6.5%[11.6 µM] | -0.6 | 7.94µM* | -17.4%[11.6 µM] | /
Clc1ccc(CN2CCC(c3ccccc3)CC2)cc1 | 15.3% | / | 0.5 | 12.5% | / | /
S=C(Nc1ccc2c(c1)OCO2)Nc1ccccc1Cl | 17.8µM* | -10.8% | 1.0 | ? | -9.3% | -10.7%
COc1ccc(OC)c(NC(=O)CC2SC(=Nc3ccc(F)cc3)N(CCC3=CCCCC3)C2=O)c1 (centres undefined) | 5.7% | ? | -2.7 | 50.1µM* | -1.3% | -9.2%
COCCN(C(=O)CSCC(=O)Nc1cccc(C)c1)c1c(N)n(Cc2ccccc2)c(=O)[nH]c1=O | / | / | / | 11.5%[2.33 µM] | / | /
O=C(N/N=C/C=C/c1ccco1)c1cnccn1 | 10µM* | -5.2% | -10.2 | 44.7µM* | 0.5% | 3.1%
C(=N\Nc1nc(-c2ccccc2)cs1)/c1cccnc1 | 56.2µM* | 15.8µM*[quencher] | -1.5 | ? | 12.1% | 15.8µM*
SMILES | Sfp PPTase inh | Tau fluor counter | Coupling enz | G9a block | Tau fibril FP | Tau ThT inhib
CC1(C)CC(=O)C(CC2=C(O)CC(C)(C)CC2=O)=C(O)C1 | ? | -22.7% | -2.5 | 4.47µM* | 39.8µM* | 15.8µM*
O=C(O)c1cnn(-c2nc(-c3cccc(F)c3)cs2)c1C(F)(F)F | 11.2% | -4.5% | 29.5 | 50.1µM* | 5.3% | -6.6%
Cc1noc(C)c1S(=O)(=O)Nc1ccccc1Oc1ccccc1 | 0.7% | -19.7% | -10.0 | / | 5.6% | -8.6%
CCN(CC)c1cc(NCCO)c([N+](=O)[O-])c2nonc12 | -5.0% | -10.5% | -8.0 | / | ? | ?
O=C1N(Cc2cccc(Cl)c2)C[C@@H]2C[C@@H](c3c[nH]c4ccccc34)N3CCC[C@@]123 | -16.7% | -17.2% | -20.4 | 35.5µM* | -4.5% | ?
CCc1ccc(CNC(=O)C2CCCN(c3nnc(C)c4c(C)n(-c5ccccc5)nc34)C2)cc1 (centres undefined) | 56.2µM* | -21.2% | / | ? | -8.9% | ?
O=C(NC1CC1)c1ccc2c(Cl)c3c(nc2c1)CCCC3 | 8.2% | -5.5% | 0.8 | ? | 2.8% | ?
COc1cc(-c2nc3ccccn3c2/N=C/c2ccccc2)ccc1O | -26.9% | -26.2% | 3.8 | ? | -15.2% | ?
O=C(Nc1nc(-c2cc(Cl)sc2Cl)cs1)c1ccc(Br)s1 | -23.2% | -21.5% | 1.7 | 7.7%[59 µM] | -13.9% | -19.3%
O=C(Nc1ccccc1C(=O)O)/C(=C/c1ccc([N+](=O)[O-])cc1)NC(=O)c1ccc(Br)o1 | 7.94µM* | 11.2% | -0.9 | 44.7µM* | ? | ?
CCOc1ccc2nc(N(CCCN(C)C)C(=O)c3ccc(S(=O)(=O)N4CCCC4)cc3)sc2c1 | -15.1% | / | 1.2 | ? | / | /
N#Cc1c(/N=C/c2ccc(-c3ccccc3C(=O)O)o2)sc2c1CCCC2 | 2.7% | / | 7.5 | 31.6µM* | / | /
Cc1cc(C)c(NC(=O)C(C)n2nnc3sc(-c4ccccc4)cc3c2=O)c(C)c1 (centres undefined) | / | -7.6% | / | 10µM* | -15.4% | ?
COc1cc(S(=O)(=O)NCCCN2CCOCC2)ccc1-n1cnnn1 | -16.7% | -5.2% | 0.1 | 3.98µM* | -6.5% | -12.3%
O=C(CN1C(=O)COc2ccc(S(=O)(=O)N3CCOCC3)cc21)N1CCN(c2ccccc2F)CC1 | / | -6.6% | / | -9.4%[59 µM] | -6.7% | 1.3%
Cc1ccc(CN2C(=O)c3ccccc3NC2c2cc(Br)ccc2O)cc1 (centres undefined) | 6.5% | / | -4.4 | ? | / | /
